IL-1B inflam inh: qHTS for Inhibitors of Inflammasome Signaling: IL-1-beta AlphaLISA Primary Screen; THP-1 LPS/ATP IL-1B secretion, AlphaLISA, 16 h; stronger effect = lower value; activity change, % at 57.5 µM; 4.7% of 360,000 active; AID 743279, 2014; in the data active = activity change below about -50%; inconclusive = mostly about -30% to -49%
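Secreted IL-1B measured by AlphaLISA bead assay after 16 h compound exposure of THP-1 cells; compounds (final up to 57.5 uM) added 1 h before LPS (250 ng/mL) and ATP (1.25 mM) stimulation; lower signal means less secretion.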
TDP1 cell noCPT: qHTS for Inhibitors of human tyrosyl-DNA phosphodiesterase 1 (TDP1): qHTS in cells in absence of CPT | 15% of 420,000 active | AID 686978, 2013 | DT40 Tdp1-/- hTDP1 cells, no CPT, ATP luminescence, 48 h | Potency, µM (series often up to 46.2 µM), without a hit: at the top dose activity change, negative = growth inhibition, hits mostly inhibitors; also: potency is read from the fitted curve at half-maximal effect; nearly all actives have a fitted effect of over 55% in size
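Chicken DT40 Tdp1-/- cells complemented with human TDP1, screened without camptothecin (DMSO vehicle only), 400 cells/well. Compounds pin-transferred, cells incubated at 37 °C for at least 48 hr. Growth read as ATP-dependent luminescence (CellTiter-Glo, 30 min at RT).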
TDP1 cell CPT: qHTS for Inhibitors of human tyrosyl-DNA phosphodiesterase 1 (TDP1): qHTS in cells in presence of CPT | 12% of 420,000 active | Potency, µM (top dose mostly 46.2 µM), for inactives: top-dose activity change, negative = growth inhibition, usual class: inhibitors | chicken DT40 Tdp1-/-;hTDP1 cells + 20 nM CPT, ATP luminescence, 48 h; also: potency is read from the fitted curve at half-maximal effect; nearly all actives have a fitted effect of over 55% in size
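Cell growth measured by CellTiter-Glo luminescence after a minimum 48 h, 37 C compound exposure with 20 nM CPT in Tdp1-knockout DT40 cells stably expressing hTDP1, seeded 400/well; qHTS titration format.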
HT1080NT lethal: qHTS for induction of synthetic lethality in tumor cells producing 2HG: qHTS for the HT-1080-NT fibrosarcoma cell line; HT-1080-NT fibrosarcoma viability, CellTiter-Glo ATP luminescence, 48 h; Potency, µM (top dose mostly 46.1 µM), for inactives: at the top dose activity, negative = less viability, hits mostly cytotoxic; 1.6% of 360,000 active; AID 686970, 2013;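 also: NT is the 2HG producing partner of a matched IDH1 knockdown line; potency is read from the fitted curve at half-maximal effect; 0% = DMSO-treated cells and -100% = media-only wells without cells; nearly all actives have a fitted effect of over 55% in size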
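HT-1080-NT; 750 cells/well; 5% FBS RPMI; 48 h compound, 37 degrees C; CellTiter-Glo luminescence; curve fitting and curve-class assignment.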
HT1080 IDH1KD tx: qHTS for induction of synthetic lethality in tumor cells producing 2HG: qHTS for the HT-1080-IDH1KD cell line | AID 686971, 2013 | 2% of 360,000 active | HT-1080 IDH1 knockdown viability, ATP luminescence, 48 h | Potency, µM (titrated, usually from 46.1 µM), for the others: at the top dose activity, negative = toxicity, actives largely listed as cytotoxic;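 also: potency is read from the fitted curve at half-maximal effect; 0% = DMSO wells and -100% = cell-free medium wells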
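% activity derives from luminescence (CellTiter-Glo), normalised to DMSO and no-cell wells. HT-1080-IDH1KD cells, 750/well, had 48 h compound exposure at 37 °C.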
The depositor's hits bear a star; i = inactive; ? = inconclusive; · = no result shown; [ ] = another dose, or the depositor's remark. A selection: hits, their analogues and other compounds. The true share with any hit is near 19%. Unless noted, calls follow the shape of the dose curve; as a rule, active = well fitted curve in the direction sought with a large enough effect; inconclusive = small, poorly fitted or top-dose-only effect, or another doubt; inactive = no such curve, though single readings can be large; an effect the other way counts as inactive or inconclusive. Unless noted, % is scaled to controls: 0 for no effect and ±100 for the full control effect.

SMILES	IL-1B inflam inh	TDP1 cell noCPT	TDP1 cell CPT	HT1080NT lethal	HT1080 IDH1KD tx
O=C(CSc1nnnn1C1CCCCC1)N1CCOCC1	-20	-11%	?	17%	10%
CC1(Oc2ccc(CC#N)cc2)CCN(Cc2ccccc2OC(F)F)C1 (configuration not stated)	18	-27%	-29%	12%	10%
COc1cc2c(C(=O)N3CCN(c4cccc(Cl)c4)CC3)cn(C)c(=O)c2cc1OC	2	3.7µM*	5.2µM*	?	12µM*
CC(C)(C)OC(=O)N1CCC(c2c(C(=O)N3CCC(c4ccccc4)C3)cnn2-c2ccc(Cl)cc2)CC1 (configuration not stated)	·	16µM*	13µM*	·	·
CCC(C(=O)Nc1ccc(C)c(Cl)c1)n1c(=O)c(-c2ccccc2NC(C)=O)nc2ccccc21 (configuration not stated)	·	13µM*	21µM*	·	·
CCOc1ccc(C2(C)CC(=O)N(C)C2=O)cc1 (configuration not stated)	9	5%	17%	5%	5%
COc1cccc(-c2cc3nc(C)cc(N4CCN(C(=O)c5ccoc5)CC4)n3n2)c1	18	21µM*	?	3%	-8%
Cc1nc(-c2cnn(-c3ccccc3)c2)c2cc(C)oc2n1	-16	18µM*	?	-9%	-8%
Cc1cccc(S(=O)(=O)C(C#N)c2nc3ccccc3nc2N2CC(C)OC(C)C2)c1 (configuration not stated)	42	26µM*	26µM*	-27%	-1%[9.24 µM]
CN(CC(=O)Nc1ccc(OC(F)(F)F)cc1)S(=O)(=O)c1ccc2c(c1)CCC(=O)N2	·	12µM*	?	·	·
CC1CCCN(C(=O)Cn2c(=O)n(CC3CCC(C(=O)NC(C)C)CC3)c(=O)c3sccc32)C1 (configuration not stated)	·	-18%	-29%	·	·
CCOC(=O)c1c(S(=O)(=O)N2CCc3ccccc32)c(C)n(C)c1C	13	?	23µM*	-7%	-4%
CC(C)c1onc(C(=O)Nc2cccnc2Cl)c1[N+](=O)[O-]	4	?	23µM*	10%	2%
CN(C)C(=O)CSc1nnc(-c2cc(-c3cccs3)nc3ccccc23)o1	-60*	18µM*	-46%	0%	-7%
O=c1oc(CCCO)cc2ccc(C#CC3(O)CCCCC3)cc12	26	18µM*	?	-4%	2%
Cc1cc(C)nc(-n2nc(C)c(Br)c2Nc2ccc(Br)cc2)n1	?	?	?	-7%	-17%
Cc1ccc(C)c(S(=O)(=O)N2CCN(C(=O)[C@H](Cc3ccccc3)NC(=O)c3ccco3)CC2)c1	27	16µM*	23µM*	14%	9%
Cc1ccc(/C(N)=N/OC(=O)c2cccs2)cc1	-4	21µM*	23µM*	-1%	-9%
COc1cccc(Nc2ncc3nc(C)c(=O)n(C4CC4)c3n2)c1	·	?	-12%	·	·
CC(C)c1[nH]nc2c1C(C1C=CCCC1)C(C#N)=C(N)O2 (configuration not stated)	-88*	13µM*	16µM*	?	?
O=C(C[n+]1ccccc1)Nc1ccc(Oc2ccccc2)cc1	?	?	12µM*	-16%	-17%
N#Cc1ccccc1OCC(=O)N(Cc1nnc(-c2ccccc2Cl)o1)C1CC1	1	16µM*	?	-2%	3%
Cc1nnc(SCC(=O)NCC(=O)Nc2ccc(F)c(F)c2F)n1Cc1ccccc1	22	10%	-1%	3%	1%
CC1CCN(C(=O)CSc2nc(-c3ccc(C(C)C)cc3)no2)CC1	·	23µM*	21µM*	·	·
CCCN1C2=NCCN2c2cc(C)c(C)cc21	0	23µM*	-27%	-3%	-4%
SMILES	IL-1B inflam inh	TDP1 cell noCPT	TDP1 cell CPT	HT1080NT lethal	HT1080 IDH1KD tx
COC(=O)c1ccccc1NC(=O)C1CCCN(S(C)(=O)=O)C1 (configuration not stated)	20	-2%	-1%	-5%	1%
CSc1nc(=O)[nH]c2nc[nH]c12	·	-2%	-2%	·	·
COC(=O)[C@]1(CC(C)C)N[C@H](c2ccc(-c3ccc4c(c3)OCO4)cc2)[C@@H]2C(=O)N(C)C(=O)[C@@H]21	21	?	?	21%	8%
COc1ccc(C2c3ccc4ccccc4c3Oc3ncn(CCCO)c(=N)c32)cc1 (configuration not stated)	-69*	?	?	18µM*	?
COc1ccc(NS(=O)(=O)c2ccc(OC)c(NC(=O)CCC3CCCC3)c2)cc1	5	?	?	0%	-3%
COc1ccc2nc(NC(=O)c3cc(S(=O)(=O)N4CCOCC4)ccc3C)sc2c1	-21	18µM*	?	-6%	-13%
O=C(c1ccccc1)C1N=NCC1c1ccc(Cl)cc1 (configuration not stated)	-27	?	11%	4%	2%
CCCNC(=O)C1(CC2CC(c3ccccc3)=NO2)CCN(C(=O)c2cc(OCC)c(OCC)c(OCC)c2)CC1 (configuration not stated)	?	?	?	-5%	0%
Cc1cc(C)[n+](-c2ccc(F)cc2)c2[nH]c(=O)[nH]c(=O)c12	18	-15%	3%	4%	13%
CCN(CC)c1ccc(/C=N/NC(=O)c2ccc(Br)o2)cc1	?	?	?	-30%	?
C=CCNCCOCCOc1ccc(Cl)cc1C(C)(C)C	-53*	26µM*	18µM*	-2%	-14%
COC(=O)c1ccccc1NC(=O)NCc1ccc2c(c1)CCN2C(=O)c1ccccc1	·	16µM*	23µM*	·	·
COCC(=O)Nc1cc(C(=O)N2CCN(C3CCCC3)C(=O)C2)c2c(c1)nc(-c1ccncc1)n2C	·	-9%	-6%[9.04 µM]	·	·
O=C(O)CCC(=O)OCCN(Cc1ccc(Oc2ccc([N+](=O)[O-])cc2)cc1)C(=O)C(Cl)Cl	4	?	18µM*	4%	-5%
COc1cc(NC(=O)c2ccco2)c(C(=O)O)cc1OC	-23	-9%	-15%	-9%	-18%
CCOC(=O)N1CCc2c(sc(NC(=O)Cc3ccccc3)c2C(=O)c2ccc(OC)cc2)C1	-7	26µM*	?	-24%	-20%
